Where “and” joins values, the source holds several entries; their conditions need not be identical. Equal values may be shown once. In all, about 5,500 compounds went through this assay and about 2,000 (36%) were called active. About 18% were inconclusive and are not listed. Cut-off read from the data, not from the text of the source: active = normalized growth mostly below about 0.91 (no sharp cut-off); inconclusive = no clear call, values can overlap the other calls; inactive = mostly above about 0.92. The list shows a part of the results.
Experiment: chemical genetic growth profiling, strain panel (AID 1159580);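 note: tested at 20 µM; growth read once vehicle control cultures reached saturation at 30 °C; 1 = growth at the plate median or of vehicle wells; lower values mean less growth of the strain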
Conditions: S. cerevisiae deletion strains, growth OD

Measured: normalized growth

CC(C)c1c(O)c(-c2cc3c(c(C(C)C)c2O)CCC2C(C)(C)CCC[C@]32C)cc2c1CCC1C(C)(C)CCC[C@]21C (stereo partly specified)
inactive: locus YAL013W, strain DEP1, hits give low values 1.01 | locus YAL021C, strain ccr4, hits give low values 0.987 | locus YAL026C, strain drs2, hits give low values 0.988 | locus YAL030W, strain snc1, hits give low values 0.996 | locus YBL061C, strain skt5, hits give low values 0.991 | locus YBR009C, strain hhf1, hits give low values 1.02 | locus YBR021W, strain FUR4, hits give low values 1.03 | locus YBR023C, strain chs3, hits give low values 0.992 | locus YBR171W, strain sec66, hits give low values 0.976 | locus YBR229C, strain ROT2, hits give low values 1.02 | locus YBR231C, strain swc5, hits give low values 0.99 | locus YBR279W, strain paf1, hits give low values 0.99 | locus YCL011C, strain gbp2, hits give low values 0.983 | locus YCL016C, strain dcc1, hits give low values 0.976 | locus YCL029C, strain bik1, hits give low values 1.02 | locus YCL061C, strain MRC1, hits give low values 0.982 | locus YCL069W, strain vba3, hits give low values 0.998 | locus YCR088W, strain abp1, hits give low values 1 | locus YDL005C, strain med2, hits give low values 0.964 | locus YDL035C, strain GPR1, hits give low values 1.02 | locus YDL040C, strain nat1, hits give low values 0.991 | locus YDL074C, strain BRE1, hits give low values 1.02 | locus YDL101C, strain DUN1, hits give low values 1.01 | locus YDL134C, strain PPH21, hits give low values 1.01 | locus YDL185W, strain tfp1, hits give low values 1.04 | locus YDL192W, strain arf1, hits give low values 1.03 | locus YDR001C, strain nth1, hits give low values 0.984 | locus YDR069C, strain doa4, hits give low values 0.982 | locus YDR101C, strain arx1, hits give low values 1.01 | locus YDR137W, strain rgp1, hits give low values 0.982 | locus YDR150W, strain NUM1, hits give low values 1.02 | locus YDR159W, strain sac3, hits give low values 0.986 | locus YDR162C, strain NBP2, hits give low values 1.02 | locus YDR195W, strain ref2 0.938 | locus YDR297W, strain sur2, hits give low values 0.985 | locus YDR318W, strain mcm21, hits give low values 1.02 | locus YDR334W, strain swr1, hits give low values 0.972 | locus YDR335W, strain msn5, hits give low values 0.986 | locus YDR388W, hits give low values 1.01 | locus YDR392W, strain spt3, hits give low values 0.982 | locus YDR502C, strain sam2, hits give low values 1.01 | locus YEL003W, strain gim4, hits give low values 0.995 | locus YEL037C, strain rad23, hits give low values 0.99 | locus YEL061C, strain CIN8 (second series), hits give low values 0.993 | locus YEL061C, strain CIN8, hits give low values 1.01 | locus YER015W, strain faa2, hits give low values 0.985 | locus YER016W, strain bim1, hits give low values 0.972 | locus YER110C, hits give low values 1.02 | locus YER111C, strain swi4, hits give low values 0.992 | locus YER155C, strain BEM2 (second series), hits give low values 0.992 | locus YER155C, strain BEM2, hits give low values 1.01 | locus YER167W, strain BCK2, hits give low values 1.03 | locus YFR010W, strain ubp6, hits give low values 1.01 | locus YGL078C, strain dbp3, hits give low values 1.01 | locus YGL086W, strain mad1, hits give low values 1.02 | locus YGL167C, strain pmr1, hits give low values 0.993 | locus YGL173C, strain kem1, hits give low values 0.972 | locus YGL227W, strain vid30, hits give low values 0.982 | locus YGL240W, strain doc1, hits give low values 0.988 | locus YGL248W, strain PDE1, hits give low values 1.02 | locus YGL253W, strain hxk2, hits give low values 0.985 | locus YGR078C, strain PAC10, hits give low values 1.01 | locus YGR135W, strain pre9, hits give low values 1.01 | locus YGR229C, strain SMI1, hits give low values 1.01 | locus YGR252W, strain gcn5, hits give low values 1.06 | locus YHR013C, strain ard1, hits give low values 0.947 | locus YHR027C, strain rpn1, hits give low values 0.985 | locus YHR030C, strain SLT2, hits give low values 1.01 and 0.972 | locus YHR079C, strain IRE1 (second series), hits give low values 1.01 | locus YHR079C, strain IRE1, hits give low values 0.965 | locus YHR094C, strain hxt1, hits give low values 1.02 | locus YHR129C, strain ARP1, hits give low values 1 | locus YHR142W, strain chs7, hits give low values 0.986 | locus YHR200W, strain rpn10, hits give low values 1.02 | locus YIL066C, strain RNR3, hits give low values 1.02 | locus YIL073C, strain SPO22, hits give low values 1.08 | locus YIL125W, strain kgd1, hits give low values 1.02 | locus YIR030C, strain dcg1, hits give low values 1.01 | locus YJL092W, strain hpr5, hits give low values 0.979 | locus YJL095W, strain BCK1 (second series), hits give low values 0.997 | locus YJL095W, strain BCK1, hits give low values 1.01 and 1 | locus YJL115W, strain asf1, hits give low values 0.956 | locus YJL129C, strain trk1, hits give low values 0.988 | locus YJL134W, strain LCB3, hits give low values 1.01 | locus YJL154C, strain vps35, hits give low values 0.985 | locus YJL164C, strain tpk1, hits give low values 0.994 | locus YJL166W, strain qcr8, hits give low values 0.997 | locus YJL168C, strain set2, hits give low values 1.02 | locus YJL187C, strain SWE1 (second series), hits give low values 1.01 | locus YJR043C, strain POL32, hits give low values 1.03 | locus YJR066W, strain TOR1, hits give low values 0.945

Reference: PubChem BioAssay AID1159580 (chemical genetic matrix, 2015)
